# The supplement of paper PMC9135407
# Where “and” joins values, the source holds several entries; their conditions need not be identical. Equal entries are not always repeated. Structures can show the parent of a compound that is named as a salt. Hit rate of the full screen: of about 5,800 compounds, about 620 (11%) showed activity. The list comes from a sample in which actives are over-represented; it also holds similar structures and randomly drawn compounds. A number with no mark means an inactive call.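 How the source made its calls: active = score above a cut-off or among the top three wells of a plate; in these data no inactive exceeds 0.85.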
# Test system: primary human hepatic stellate cells (donor 1)
# Assay: scaled lipid accumulation score (0 = DMSO-like, 1 = nortriptyline-like); higher = stronger HSC inactivation (lipid re-accumulation), active = hit call of the paper
# Details: 48 h
# Description: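 Primary lipid accumulation screen in primary human hepatic stellate cell myofibroblasts (donor 1, passage 8) in 384-well plates. 100 nL of library compound was pin-transferred into 30 µL medium in duplicate, and cells were treated for 48 h. The 'Scaled' score combines distance from plate baseline, toxicity and reproducibility penalties, and is normalised to nortriptyline (positive) and DMSO (negative) controls on each plate. A hit is defined as scaled >0.85 or among the top 3 wells per plate.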
# [1] = library stock concentration: 400 uM
# [2] = library stock concentration: 3.33 mM
# [3] = library stock concentration: 10 mM
# [4] = library stock concentration: 80 uM
# [5] = library stock concentration: 2 mM
# [6] = library stock concentration: 1 mM
smiles,measurement,setting,value
O=C(Nc1c[nH]nc1-c1nc2ccc(CN3CCOCC3)cc2[nH]1)NC1CC1 [listing 1 of 2 here],scaled lipid accumulation score,[1],0.877 (active)
O=C(NC1CCOCC1)c1ccc(-c2cc(-c3c[nH]nc3-c3ccccn3)ccn2)cc1,scaled lipid accumulation score,[2],≤ 0
same,scaled lipid accumulation score,[3],≤ 0
O=C(Nc1c[nH]nc1-c1nc2ccc(CN3CCOCC3)cc2[nH]1)NC1CC1 [listing 2 of 2 here],scaled lipid accumulation score,[4],0.613
same,scaled lipid accumulation score,[1],0.259
same,scaled lipid accumulation score,[5],0.562 and 0.591
same,scaled lipid accumulation score,[2],0.59
same,scaled lipid accumulation score,[3],0.791 and 0.755 and 0.681
CCCCC[C@H](O)/C=C/[C@H]1[C@@H]2CO[C@@H](C2)[C@@H]1C/C=C\CCCC(=O)O,scaled lipid accumulation score,[6],≤ 0
"O=P(O)(O)O[C@@H]1[C@H](O)[C@H](O)[C@@H](OP(=O)(O)O)[C@H](OP(=O)(O)O)[C@H]1O [D-myo-Inositol-1,4,5-triphosphate (sodium salt)]",scaled lipid accumulation score,[6],0.018
CN(C)CCCOc1nn(Cc2ccccc2)c2ccccc12 [Benzydamine HCl],scaled lipid accumulation score,[2],0.13
CN(C)CCCOc1nn(Cc2ccccc2)c2ccccc12.Cl [Benzydamine HCl],scaled lipid accumulation score,[3],1.08 (active)
CN(C)CCCOc1nn(Cc2ccccc2)c2ccccc12 [Benzydamine hydrochloride],scaled lipid accumulation score,,0.652
same,scaled lipid accumulation score,library stock concentration: 5.8 mM,0.429
CC(C)(OCc1nn(Cc2ccccc2)c2ccccc12)C(=O)O [Bindarit],scaled lipid accumulation score,[2],≤ 0
same,scaled lipid accumulation score,[3],≤ 0
"COc1cc2c(cc1Cc1cccc(Cl)c1F)c(=O)c(C(=O)O)cn2[C@H](CO)C(C)C [Elvitegravir (GS-9137, JTK-303)]",scaled lipid accumulation score,[2],≤ 0
same,scaled lipid accumulation score,[3],≤ 0
O=C(O)CCCCCCC1C(=O)N(Cc2ccccc2)C(=O)N1NCC(O)C1CCCCC1 (configuration not stated),scaled lipid accumulation score,[6],≤ 0
CCCn1cc(-c2ccnc(NC3CCN(Cc4cccnc4)CC3)n2)c(C)n1,scaled lipid accumulation score,[3],0.91 (active)
COC(=O)C[C@](O)(CCCC(C)(C)O)C(=O)O[C@@H]1C(OC)=C[C@]23CCCN2CCc2cc4c(cc2[C@H]13)OCO4 [Homoharringtonine],scaled lipid accumulation score,[3],1.27 (active)
O=C1O/C(=C/Br)CCC1c1cccc2ccccc12 (configuration not stated) [Bromoenol lactone],scaled lipid accumulation score,[6],≤ 0
O=c1[nH]c(C2CCCN2)nc2c1oc1ccc(Cl)cc12 (configuration not stated),scaled lipid accumulation score,[4],≤ 0
same,scaled lipid accumulation score,[1],0.055
same,scaled lipid accumulation score,[5],≤ 0
same,scaled lipid accumulation score,[3],≤ 0
O=C(O)CCC/C=C\C[C@@H]1[C@@H](/C=C/[C@@H](O)C2CCCCC2)[C@H](O)C[C@@H]1O [15-cyclohexyl pentanor Prostaglandin F2.alpha.],scaled lipid accumulation score,[6],≤ 0
